In PubChem BioAssay (Tox21):
Values joined by “and” are separate entries in the source; they are usually repeats but may differ in a detail not shown here. Equal values may be shown once. Records with an inconclusive call do not appear. A number with no mark means an inactive call. Active and inactive are the calls of the source. Calls follow the shape of the dose curve; as a rule, active = well fitted inhibition curve with a large enough effect in the repeat runs; inconclusive = weak or mixed curves; inactive = no such curve, though single readings can be large or run the other way. Positions of bridges follow the written chain, without caps; N, C: chain ends. Non-standard residues stand in square brackets, D forms with d. Residues, ends and D or L forms follow the SMILES beside them. *: point of attachment. Dab(CH2SO3H) = N[C@@H](CCNCS(=O)(=O)O)C(=O)O; X3 = CC[C@@H](C)CCCCC(=O)*; Dab = NCC[C@H](N)C(=O)O

target: Aromatase (Homo sapiens) (UniProt P11511); test: qHTS assay to identify aromatase inhibitors (AID 743083); conditions: MCF-7 aro ERE, testosterone-driven ERE luciferase, 24 h; series mostly up to 70.3 µM; activity, negative = inhibition: at the top concentration; also: nearly all actives have a fitted effect of over 55% in size
% is scaled to controls: 0 for no effect and ±100 for the full control effect; potency is read from the fitted curve at half-maximal effect.

Aromatase (Homo sapiens), sequence (P11511 whole entry, looked up): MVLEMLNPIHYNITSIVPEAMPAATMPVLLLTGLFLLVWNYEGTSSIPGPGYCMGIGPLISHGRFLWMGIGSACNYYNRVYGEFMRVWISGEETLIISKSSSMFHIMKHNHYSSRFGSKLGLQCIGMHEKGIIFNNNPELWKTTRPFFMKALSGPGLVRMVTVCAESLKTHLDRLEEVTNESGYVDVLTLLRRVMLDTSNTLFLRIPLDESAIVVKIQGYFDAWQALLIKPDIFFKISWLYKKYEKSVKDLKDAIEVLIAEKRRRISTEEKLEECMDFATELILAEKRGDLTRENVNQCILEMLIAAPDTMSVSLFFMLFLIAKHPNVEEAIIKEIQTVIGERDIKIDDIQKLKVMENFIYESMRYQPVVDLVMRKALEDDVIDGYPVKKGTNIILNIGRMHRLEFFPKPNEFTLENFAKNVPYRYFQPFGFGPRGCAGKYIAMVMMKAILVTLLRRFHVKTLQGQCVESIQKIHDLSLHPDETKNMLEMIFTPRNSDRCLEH

Row | SMILES | Potency | activity, negative = inhibition
1 | CC[C@H]1OC(=O)[C@H](C)C(=O)[C@H](C)[C@@H](O[C@@H]2O[C@H](C)C[C@H](N(C)C)[C@H]2O)[C@](C)(OC)C[C@@H](C)C(=O)[C@H](C)[C@H]2N(CCCCn3cnc(-c4cccnc4)c3)C(=O)O[C@]12C | inactive | –
2 | O=P(O)(O)OP(=O)(O)OP(=O)(O)O | – | -4.42%
3 | NC[C@@H]1CC[C@@H](N)[C@@H](O[C@H]2[C@H](O)[C@@H](O[C@H]3O[C@H](CO)[C@@H](O)[C@H](N)[C@H]3O)[C@H](N)C[C@@H]2N)O1 | – | 14.2%
4 | CC(=O)OCC(=O)[C@@]1(O)CC[C@H]2[C@@H]3CCC4=CC(=O)CC[C@]4(C)C3=CC[C@@]21C | – | 19.8%
5 | CN1CC[C@H](c2c(O)cc(O)c3c(=O)cc(-c4ccccc4Cl)oc23)[C@H](O)C1 | 0.211 µM (active) | –
6 | CC12CCC(C[N+](C)(CCC[N+](C)(C)C)C1)C2(C)C (stereo not drawn) | – | -0.301%
7 | O=C1c2c(O)cccc2[C@H]([C@@H]2O[C@H](CO)[C@@H](O)[C@H](O)[C@H]2O)c2cc(CO)cc(O)c21 | inactive | –
8 | NCC(O)CC(=O)O (stereo not drawn) | – | 3.75%
9 | CCOc1ccc(S(=O)(=O)O)c2cccnc12 | – | 9.08%
10 | CC12CCC(C1)C(C)(C)C2=O (stereo not drawn) | – | 9%
11 | CN1C(=O)C[C@@H](C(=O)N[C@@H](Cc2cnc[nH]2)C(=O)N2CCC[C@H]2C(N)=O)NC1=O | – | -0.601%
12 | NC[C@H]1O[C@H](O[C@H]2[C@H](O)[C@@H](O[C@H]3O[C@H](CO)[C@@H](O)[C@H](N)[C@H]3O)[C@H](N)C[C@@H]2N)[C@H](N)C[C@@H]1O | – | 0.0866% [at 32.5 µM]
13 | NCC[C@H](O)C(=O)N[C@@H]1C[C@H](N)[C@@H](O[C@H]2O[C@H](CN)CC[C@H]2N)[C@H](O)[C@H]1O[C@H]1O[C@H](CO)[C@@H](O)[C@H](N)[C@H]1O | – | 5.99%
14 | CC1(C)S[C@@H]2[C@H](NC(=O)[C@@H](NC(=O)N3CCNC3=O)c3ccccc3)C(=O)N2[C@H]1C(=O)O | – | 3.09% [at 32.5 µM]
15 | C=CC[N@@+]12CC[C@@]34c5ccccc5N5/C=C6/[C@H]7C[C@H]8[C@@]9(CC[N@@+]8(CC=C)C/C7=C/CO)c7ccccc7N(/C=C(/[C@@H](C[C@@H]31)/C(=C\CO)C2)[C@H]54)[C@@H]69 | – | -0.611% [at 32.5 µM]
16 | CC(C)Cc1ccc([C@H](C)C(=O)O)cc1 | – | 2.04%
17 | COc1cc2c(cc1OC)[C@@H](Cc1cc(OC)c(OC)c(OC)c1)[N+](C)(CCCOC(=O)CC/C=C/CCC(=O)OCCC[N+]1(C)CCc3cc(OC)c(OC)cc3[C@H]1Cc1cc(OC)c(OC)c(OC)c1)CC2 (stereo partly drawn) | inactive | –

Row | SMILES | Potency | activity, negative = inhibition
18 | FC(F)(F)C(F)(F)C(F)(F)C(F)(F)C(F)(F)F | – | -4.21%
19 | COc1ccc(/C=N/NC(=O)c2ccncc2)c(C(=O)O)c1OC | – | 1.15%
20 | C[C@]12O[C@H](C[C@]1(O)CO)n1c3ccccc3c3c4c(c5c6ccccc6n2c5c31)CNC4=O | 2.11 µM (active) | –
21 | Cc1cc(-c2ccc(N=Nc3ccc4c(S(=O)(=O)O)cc(S(=O)(=O)O)c(N)c4c3O)c(C)c2)ccc1N=Nc1ccc2c(S(=O)(=O)O)cc(S(=O)(=O)O)c(N)c2c1O | 26.6 µM (active) | –
22 | CC[N+](CC)(CC)CCC(O)(c1ccccc1)C1CCCCC1 (stereo not drawn) | – | -2.05% [at 32.5 µM]
23 | CC(C)c1ncc([N+](=O)[O-])n1C | – | 2.65%
24 | CCN(CC)CCNC(=O)c1ccc(NS(C)(=O)=O)cc1 | – | -5.96%
25 | CN(C)CCc1c[nH]c2ccc(Cn3cncn3)cc12 | – | 0.348%
26 | C=C1C(=C/C=C2\CCC[C@]3(C)[C@@H]([C@H](C)CCCC(C)C)CC[C@@H]23)C[C@@H](O)C[C@@H]1O | – | 19.3%
27 | C/C=C/C1=C(C(=O)O)N2C(=O)[C@@H](NC(=O)[C@H](N)c3ccc(O)cc3)[C@H]2SC1 | – | 1.19%
28 | O=C1C2CC3CC1CC(O)(C3)C2 | – | 9.78%
29 | COC(=O)C[C@](O)(CCCC(C)(C)O)C(=O)O[C@@H]1C(OC)=CC23CCCN2CCc2cc4c(cc2[C@H]13)OCO4 (stereo partly drawn) | 29.8 nM (active) and 23.7 nM (active) | –
30 | CC[C@@H](C)CCCCC(=O)N[C@@H](CCNCS(=O)(=O)O)C(=O)N[C@H](C(=O)N[C@@H](CCNCS(=O)(=O)O)C(=O)N[C@H]1CCNC(=O)[C@H]([C@@H](C)O)NC(=O)[C@H](CCNCS(=O)(=O)O)NC(=O)[C@H](CCNCS(=O)(=O)O)NC(=O)[C@H](CC(C)C)NC(=O)[C@@H](CC(C)C)NC(=O)[C@H](CCNCS(=O)(=O)O)NC1=O)[C@@H](C)O (X3-[Dab(CH2SO3H)]T[Dab(CH2SO3H)][Dab][Dab(CH2SO3H)][dL]L[Dab(CH2SO3H)][Dab(CH2SO3H)]T; lactam 4-C) | – | -2.35%
31 | CCC(NC(C)C)C(O)c1ccc(O)c(O)c1 (stereo not drawn) | – | 12.5%
32 | CCCCCCCCCC[N+](C)(CCCCCCCCCC)CCC[Si](OC)(OC)OC | 61.1 µM (active) | –
33 | O=C1CCC(c2ccc(-n3ccnc3)cc2)=NN1 | 6.68 µM (active) | –
